The results in this text go back to PubChem BioAssay AID463195 (Sanford-Burnham Center for Chemical Genomics, 2010).

For orientation: inhibition means the relative decrease from the control value, in per cent.

Among all 330,000 compounds or so, about 4,600 (1.4%) were called active.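 Rule for the calls: active = inhibition of 40% or more at the single tested concentration; inactive = the rest.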 The entries come from a sample that favours actives as a whole.

The assay can be described thus: growth inhibitors of isogenic TIM10 control yeast, primary screen, counter-screen for tim10-1 yeast inhibitor project, luminescence, uHTS (AID 463195).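 Note: wild-type TIM10 isogenic control strain grown at permissive 25 °C; 0% = DMSO yeast wells and 100% = minimal medium wells without yeast.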 The following applies: S. cerevisiae TIM10 strain growth, BacTiter-Glo luminescence, 24 h; at 10 µM; stronger effect = higher value.
Regarding `Cc1cccc(NC(=O)Nc2cccc(Oc3c(F)c(F)c(F)c(F)c3F)c2)c1`, the inhibition was 8.17% (inactive).
Next, `Cc1ccc(N2C(=O)C3C4C=CC(CC4)C3C2=O)cc1Cl` (stereo not drawn): 96.9% (active); `CC/S(CC1CC1(Cl)Cl)=N\S(=O)(=O)c1ccc(C)cc1` (stereo not drawn): 0.564% (inactive).
Next, `COc1ccc(OC)c(C(=O)c2ccc(C(=O)N3CCN(Cc4csc(C)n4)CC3)cc2)c1`: -9.33% (inactive); `Cn1c2ccccc2c2c(C(=O)N3CCN(c4ccc(F)cc4)CC3)cn(C3CCCC3)c(=O)c21`: 37.3% (inactive).
To `C=CCO/N=C/C1=C(O)C(C(=O)OC)C(C)(C)CC1=O` (stereo not drawn) belongs 6.77% (inactive).
With `CC(C)NC(=O)NC(=O)CSc1nnc(-c2ccccc2F)n1N`, the inhibition was 5.49% (inactive).
Take `Cc1ccc(C(=O)Nc2ccc(C)c(S(=O)(=O)N(C)C)c2)s1`: the inhibition is 10.9% (inactive).
As for `COc1ccc(N2C(=O)CC(SC(C)C)C2=O)cc1` (stereo not drawn), the inhibition is 5.36% (inactive).
Next, `NC(=O)c1cc(S(=O)(=O)N2CCCC2)ccc1OCc1ccc(F)cc1`: -5.53% (inactive); `Cc1cc(C)cc(OCC(=O)O/N=C(\N)Cc2ccc([N+](=O)[O-])cc2)c1`: 18.5% (inactive); `Oc1ccc2ccc3cccc[n+]3c2c1`: -22.6% (inactive).
To `Cc1ccc2nc(-c3ccc(SCC(=O)Nc4cc(C)on4)nc3)[nH]c2c1` belongs 42.6% (active); to `CCN(CC)C(=O)c1sc2nc(-c3ccccc3)ccc2c1N`, 18.6% (inactive).
To `O=[N+]([O-])c1cc(C(F)(F)F)ccc1NCCc1ccncc1` belongs 6.18% (inactive).
On to `CC1=NN(C(N)=S)C(=O)C1N=Nc1cc(Cl)ccc1Cl` (stereo not drawn), for which the inhibition was 28.1% (inactive).
To `O=C(OCC(=O)N1CCN(c2ccccc2)CC1)c1ccc([N+](=O)[O-])s1` belongs -16.2% (inactive); to `COc1cc(Br)cc(/C=N/c2ncn[nH]2)c1O`, 48.7% (active).
Next, `Cn1nccc1/C=N\NC(=O)c1ccc(Cl)cc1`: -2.29% (inactive).
`CC1CCCN(CCOCCOc2ccccc2-c2ccccc2)C1` (stereo not drawn): the inhibition was -0.424% (inactive).
Next, `CCN(CC)S(=O)(=O)c1ccc(-c2cn3ccc(C)cc3n2)cc1`: 11.7% (inactive); `CCN(C[C@H]1N[C@@](CC)(C(=O)OC)[C@H]2C(=O)N(Cc3ccccc3)C(=O)[C@@H]12)S(=O)(=O)c1ccc(C(F)(F)F)cc1`: 12.3% (inactive).
To `CC1(C)CCSC(/C=C/c2ccccc2)=N1` belongs 59.5% (active).
Next, `O=C(/C=C/c1ccc(Cl)cc1Cl)c1cccnc1`: 8.99% (inactive); `Cc1cc(C)c(S(=O)(=O)N2CCC(C(=O)OCc3c(C)noc3C)CC2)c(C)c1`: 8.76% (inactive).
As for `O=C(N/N=C/c1cccnc1)c1ccc(NC(=O)c2ccc(F)cc2)cc1`, the inhibition was -13.1% (inactive).
Consider `COc1cc([N+](=O)[O-])ccc1NC(=O)COC(=O)CCOc1ccc(C)cc1`, for which the inhibition is 49% (active).
Next, `C/C=N/NC(=O)CCCC(=O)N/N=C/C`: 19.2% (inactive); `Cn1c(=O)c2c(SCC(=O)NCC3CCCO3)nc(CC(C)(C)C)nc2n(C)c1=O` (stereo not drawn): 20.8% (inactive).
Next, `COc1ccc(Nc2ccc([N+](=O)[O-])cn2)cn1`: 1.7% (inactive); `O=C(O)CCc1nc2cc(Cl)ccc2n(Cc2ccccc2)c1=O`: 21.5% (inactive); `COc1ccc(CNC(=O)/C(C#N)=C/c2cccc(OC)c2OC)cc1`: 70.4% (active).
Consider `CC1CCN(C(=S)c2cccc([N+](=O)[O-])c2)CC1`, for which the inhibition is 1.4% (inactive).
Next, `C=CCNC(=S)NNC(=O)COc1c(Cl)cc(Cl)cc1Cl`: 57.7% (active).
Next, `COC(=O)c1sccc1NC(=O)CSc1ccccc1NS(=O)(=O)c1cc(Cl)ccc1Cl`: 10% (inactive); `Cc1cccc(NC(=S)NCCN(C2CCCCC2)C2CCCC2)c1`: 11.8% (inactive).
Next, `O=C(Oc1cccc(C(=S)N2CCOCC2)c1)c1cccc(Cl)c1`: 17.1% (inactive); `CCNC(=S)N(CCc1c(C)[nH]c2ccc(C)cc12)Cc1ccco1`: 41.2% (active); `Cc1ccc(NNC(=O)c2c(F)cccc2Cl)cc1Cl`: 11.3% (inactive).
`O=C(Nc1ccc(N2CCN(C(=O)c3ccccc3)CC2)c(Cl)c1)c1ncn[nH]1`: the inhibition is -12.4% (inactive).
To `COc1cc2cc(CN(CCN3CCCC3)C(=O)Nc3ccccc3Cl)c(=O)[nH]c2cc1OC` belongs 1.82% (inactive); to `CCN(CC(=O)NC(C)C)C(=O)CCNC(=O)c1ccc(Cl)cc1`, 10.6% (inactive); to `O=C(/C=C/c1c(F)cccc1Cl)Nc1nn[nH]n1`, 0.073% (inactive).
With `C/C(=N\Nc1cccc(C(=O)O)c1)c1ccc2c(c1)Nc1ccccc1S2`, the inhibition is 10.7% (inactive).
Next, `O=C(NCc1cccnc1)c1cn(-c2ccccc2)nc1-c1cccs1`: 2.96% (inactive); `CCOc1ccc(C(CC(=O)O)n2cnnn2)cc1OC` (stereo not drawn): -1.38% (inactive); `Cc1nnnn1/C(=C\c1ccccc1)C(=O)OCC(=O)N1CC2(C)CC1CC(C)(C)C2` (stereo not drawn): 62.3% (active).
To `CCN(c1ccccc1)S(=O)(=O)c1ccc(N)cc1` belongs 8.8% (inactive); to `O=C(Nc1ccc([N+](=O)[O-])cc1)C1CC12CCC2` (stereo not drawn), 14.3% (inactive); to `CNC(=O)/C(C#N)=C/c1c(F)cccc1Cl`, 59.2% (active).
Next, `O=[N+]([O-])c1ccccc1/C=N/n1c(COc2ccccc2)n[nH]c1=S`: 17.8% (inactive).
Take `CC(C)Oc1ccc(S(=O)(=O)N2CCOCC2)cc1NC(=O)C1CCCC1`: the inhibition was 3% (inactive).
To `CC1CN(C(=O)c2ccc([N+](=O)[O-])s2)CC(C)O1` (stereo not drawn) belongs 6.54% (inactive).
To `COc1ccc(/C(N)=N/OC(=O)CCCc2ccccc2)cc1` belongs 48.1% (active); to `O=C1/C(=C/c2cccs2)CCC1C1CCCC1` (stereo not drawn), -11.5% (inactive).
As to `O=c1ccc2cc(S(=O)(=O)Nc3ccccc3F)ccc2o1`, the inhibition is 4.92% (inactive).
In the case of `O=C(COC(=O)c1ccc([N+](=O)[O-])o1)NC12CC3CC(CC(C3)C1)C2`, the inhibition is 44.7% (active).
For the molecule `COc1cc(/C=N/NC(=O)c2cccnc2)ccc1OC(=O)c1cccc(Br)c1`, the inhibition was 14.7% (inactive).
To `Cc1ccc(S(=O)(=O)/N=C(/NC(=S)Nc2c(C)n(C)n(-c3ccccc3)c2=O)c2ccccc2)cc1` belongs 2.05% (inactive); to `O=C(OCCO)c1cc(Cl)c(C(=O)OCCO)cc1Cl`, -2.48% (inactive); to `C/C=C/C(=O)OCC(=O)Nc1ccc(F)cc1Cl`, -3.48% (inactive).
Regarding `O=C1OCCN1C(=O)[C@H]1[C@H](c2ccccc2)C(c2ccc(F)cc2)=NN1c1ccccc1`, the inhibition was 13.6% (inactive).
To `Cc1ccccc1NCC(=O)N/N=C\c1ccc([N+](=O)[O-])s1` belongs 56% (active); to `O=S(=O)(c1ccccc1)N1CCc2ccccc21`, 2.66% (inactive).
Consider `Cc1cccc(C)c1NC(=O)Nc1ccccc1-n1ccnc1`, for which the inhibition was 3.36% (inactive).
To `CN1CCN(S(=O)(=O)c2cccc(C(=O)Nc3sccc3C#N)c2)CC1` belongs -3.26% (inactive); to `Cc1cc(C)c(S(=O)(=O)c2ccccc2)c(OC(=O)c2c(F)cccc2Cl)n1`, 59.8% (active); to `O=C(OCc1cc2ccccc2[nH]c1=O)c1cccnc1`, -6.32% (inactive).
Next, `CCC(C)Cn1c(O)cc2nn(-c3nc4ccccc4s3)c(=O)c-2c1C` (stereo not drawn): -6.61% (inactive); `Cc1ccc(CCN2CC(C(=O)O)CC2=O)cc1` (stereo not drawn): -9.17% (inactive).
Next, `S=c1[nH]nc2c3c4c(sc3ncn12)CCCC4`: 29.6% (inactive).
Regarding `c1ccc(COc2ccccc2CNCc2cccnc2)cc1`, the inhibition was -6.88% (inactive).
To `CC(OC(=O)c1ccc(S(=O)(=O)N2CCOCC2)cc1)c1ccccc1` (stereo not drawn) belongs 10.1% (inactive).
For `COc1ccc(/C=C(\C#N)C(=O)ONC2=NCCCCC2)cc1`, the inhibition is 48.5% (active).
To `COC(=O)c1c(NC(=O)C2CC(C)=C(C)CC2C(=O)O)sc2c1CCCCC2` (stereo not drawn) belongs 20.6% (inactive).
To `COc1ccc(N2CC(C(=O)NCCS(=O)(=O)N3CCN(c4ccccc4)CC3)CC2=O)cc1` (stereo not drawn) belongs -13.2% (inactive).
Next, `O=C(CCNC(=O)c1ccc(Br)cc1)NCCCc1ccccc1`: -4.58% (inactive).
`COc1ccccc1C1=Nc2cccc3cccc(c23)N1`: the inhibition was 8.32% (inactive).
To `COc1cccc(-n2cc3c(c2-c2ccccc2)c(=O)n(C)c(=O)n3C)c1` belongs -0.343% (inactive); to `O=C(COC(=O)Cc1ccc([N+](=O)[O-])cc1)NC1CCCCCC1`, 11.9% (inactive).
Next, `CCCc1[nH]nc2c1C(c1ccc(Br)s1)C(C#N)=C(N)O2` (stereo not drawn): 66.7% (active); `O=C(CN1CCCCC1)NC(=O)Nc1ccccc1F`: -12.6% (inactive); `O=C(Nc1cccc(-n2cnnn2)c1)c1cccnc1`: 5.34% (inactive).
To `Cc1ccccc1OCC(=O)Nc1ccc(N2CCN(C(=O)C(C)C)CC2)c(Cl)c1` belongs 65.5% (active); to `Cc1c(CC(=O)N2CCN(C(=O)C3COc4ccccc4O3)CC2)c(=O)oc2c(O)c(O)ccc12` (stereo not drawn), 14.5% (inactive).
Turning to `O=c1oc2ccccc2cc1-c1csc(Nc2ccc(O)cc2)n1`, the inhibition was 43.9% (active).
To `O=C(Nc1cccc(F)c1)[C@@H]1CCCN1` belongs -11.2% (inactive).
To `CC(=O)c1ccc(NC(=S)NC(=O)CC(C)C)cc1` belongs 28.8% (inactive).
Next, `COc1ccc(OCc2cc(C(=O)N3CCCC3)no2)c2ccccc12`: -11.8% (inactive); `O=C(Nc1nc(-c2ccco2)c(-c2ccco2)s1)c1ccco1`: 40.3% (active); `CC(=O)Nc1ccc(C(=O)N(C2=NC(C)CS2)c2ccc(Cl)cc2)cc1` (stereo not drawn): 20.1% (inactive).
Turning to `Cc1ccoc1C(=O)Nc1cccc(Oc2ccccc2)c1`, the inhibition was 55.2% (active).
Next, `Cc1c(C)c(C)c(S(=O)(=O)NCCc2ccccn2)c(C)c1C`: 7.03% (inactive).
